G9a inh – inhibitors of human histone lysine methyltransferase G9a. Q96KQ7. G9a H3K9 monomethylation, AlphaScreen, 2 h. Potency, µM (series often up to 102 µM), without a hit: at the highest dose activity, negative = inhibition, usual class: inhibitors. hit rate 8.8% among 350,000; further: potency means the concentration at half of the fitted maximal effect; nearly all actives have a fitted effect of over 75% in size
Target sequence (Q96KQ7 913-1193 limits assumed): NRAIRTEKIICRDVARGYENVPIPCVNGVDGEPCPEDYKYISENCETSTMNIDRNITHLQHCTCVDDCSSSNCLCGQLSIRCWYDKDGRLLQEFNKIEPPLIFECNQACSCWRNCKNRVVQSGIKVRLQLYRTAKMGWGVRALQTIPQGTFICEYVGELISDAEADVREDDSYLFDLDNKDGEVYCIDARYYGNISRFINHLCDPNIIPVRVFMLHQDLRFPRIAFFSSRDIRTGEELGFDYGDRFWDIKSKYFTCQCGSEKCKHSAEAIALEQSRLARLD
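Readings reflect AlphaScreen signal from monomethyl-H3K9 antibody detection. HMT at 20 nM; substrate b-H3K9 500 nM; cofactor SAM 20 uM; 2 h RT reaction; compounds tested as titrations in qHTS with 15 min preincubation.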
Tau ThT inhib – inhibitors of human tau fibril formation, thioflavin T binding. Potency, µM (series often up to 57.4 µM), for inactives: top-dose activity, negative = inhibition, actives largely listed as inhibitors. AID 1460. recombinant tau K18 P301L, heparin-induced fibrillization, ThT fluorescence. P10636. hit rate 2.1% among 270,000; further: potency means the concentration at half of the fitted maximal effect; nearly all actives have a fitted effect of over 55% in size
Target sequence (P10636 561-689 P618L limits assumed): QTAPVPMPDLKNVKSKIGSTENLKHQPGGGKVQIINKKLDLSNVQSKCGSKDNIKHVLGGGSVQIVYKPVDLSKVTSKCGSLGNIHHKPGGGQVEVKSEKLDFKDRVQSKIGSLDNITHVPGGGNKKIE
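Aggregation was driven by heparin (20 uM final) acting on recombinant tau […] bearing P301L in 100 mM sodium acetate pH 7; fibrils were detected with Thioflavin T.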
FBPA coupling cs – inhibits coupling enzyme system, counter-screen for aldolase hits | coupling enzyme system counterscreen, AmpLite Red fluorescence | activity change, negative = inhibition, % at 58.2 µM, hits read low | hit rate 0.67% among 290,000 | AID 2472; in the data active means activity change below about -30%
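Final compound at 57.5 uM, incubated 10 min at RT with coupling enzyme reagent (glyceraldehyde-3-phosphate), then 20 min with substrate and AmpLite Red detection. Fluorescence read at 525/598 nm; tests interference with the coupling assay, not aldolase inhibition.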
Tau fluor cs – counter-screen for tau fibril formation inhibitors. tau K18 P301L (four-repeat tau fragment) Alexa594 fluorescence, heparin fibrillization. Potency, µM (top dose mostly 57.7 µM), for inactives: at the top dose activity change, negative = decrease. hit rate 0.93% among 280,000. AID 1463; further: potency means the concentration at half of the fitted maximal effect; nearly all actives have a fitted effect of over 55% in size
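Human K18 P301L tau (15 uM unlabeled plus 0.24 uM Alexa 594-labeled, final) in 100 mM sodium acetate pH 7 was mixed with compound and 20 uM heparin and incubated 6 hr at 37 C.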
Sfp inh – Sfp phosphopantetheinyl transferase inhibition | Potency, µM, for the others: largest response in the series, negative = inhibition, actives largely listed as inhibitors | Q9F4F7 | Biochemical Sfp PPTase activity, qHTS | AID 1490 | hit rate 3.5% among 310,000;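 further: the enzyme is Sfp with the accession as filed and its product quenches rhodamine fluorescence; potency means the concentration at half of the fitted maximal effect; 0% = enzyme reaction without inhibitor and -100% = no enzyme wells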
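Reaction rates are the 30-min fluorescence difference (ex 525, em 598 nm) in wells containing 15 nM Sfp, 5 uM rhodamine-CoA and 12.5 uM BHQ-2-YbbR at pH 7.6 with 10 mM MgCl2.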
Tau fibril FP – tau fibrillization inhibition (FP); AID 1468; hit rate 0.39% among 280,000; K18 P301L tau heparin fibrillization, Alexa594 FP, 6 h; Potency, µM (series often up to 57.7 µM), inactives show top-dose activity, negative = inhibition, actives largely listed as inhibitors; further: potency means the concentration at half of the fitted maximal effect; nearly all actives have a fitted effect of over 55% in size
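Recombinant K18 P301L […], labeled with Alexa 594 at 0.24 uM over 15 uM unlabeled; heparin inducer 20 uM final; 37 C, 6 hr; FP endpoint.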
Active calls of the source: *; u = inconclusive; x = not tested or not shown; [ ] = another dose, or the depositor's remark. This is a sample that favours compounds with a hit; in the whole collection about 11% have one here. Unless noted, the call rests on the fitted dose curve; in most records, active means well fitted curve in the direction sought with a large enough effect; inconclusive means small, poorly fitted or top-dose-only effect, or another doubt; inactive means no such curve, though single readings can be large; an effect the other way counts as inactive or inconclusive. Unless noted, on the % scale 0 is the no-effect control and ±100 the full control effect.

SMILES | G9a inh | Tau ThT inhib | FBPA coupling cs | Tau fluor cs | Sfp inh | Tau fibril FP
CCC(C)(C)NC(=O)C1CC(=O)N(CCc2ccc(F)cc2)C1 (stereo not given) | 10% | x | 0 | x | 9% | x
COc1cc(OC)c2c(C)c(CC(=O)NCCc3ccccc3OC)c(=O)oc2c1 | 2%[59 µM] | 4% | x | -1% | x | -3%
Cc1cccc(C)c1NC(=S)NCCc1ccc(O)c(O)c1 | 25µM* | u | -9 | -26% | 50µM* | -7%
COc1cccc(N=C2NC(=O)/C(=C/c3cc([N+](=O)[O-])ccc3O)S2)c1 | u | x | 8 | x | -8% | x
Cc1ccc(S(C)(=O)=O)cc1C(=O)NC(C)C1CC2CCC1C2 (stereo not given) | -11% | x | 2 | x | 19% | x
COc1ccc(CCN(C)CCc2ccc(OC)c(OC)c2)cc1OC | 16µM* | 0% | 2 | 0% | 16% | 1%
Cn1c(=O)[nH]c(=O)c2c1nc(NC1CCCC1)n2Cc1ccccc1 | -1%[12.7 µM] | x | 1 | x | 6% | x
CC[N+](C)(CC)CC(=O)OCC1C(C)C=C(C)CC1C (stereo not given) | u | 0% | 0 | -6% | 89µM* | -4%
COc1ccc(C(=O)/C=C(\C)Nc2ccc(NC(C)=O)cc2)cc1 | 35µM* | u | 2 | -25% | -6% | 4%
COc1ccc(-n2ncc(C(=O)N3CCN(c4ncccn4)CC3)c2C2CCN(C(=O)OC(C)(C)C)CC2)cc1 | -27%[59 µM] | 2% | x | 0% | x | 4%
Cc1ccc(NS(=O)(=O)c2ccc(-c3cc(C)no3)cc2)c(Br)c1 | u | -4% | x | -24% | x | 1%
O=C(CSCCSCC(=O)c1ccco1)c1ccco1 | 10µM* | u | -2 | -15% | 45µM* | -14%
C/C(=N\NC(=O)c1cnccn1)c1ccc([N+](=O)[O-])cc1 | 10% | u | 3 | -11% | 3% | 2%
CCn1cc(C(=O)O)c(=O)c2cnc(N3CCN(C(=S)Nc4ccccc4C(F)(F)F)CC3)nc21 | x | x | 0 | -7% | 9% | 4%
Oc1csc(Cc2nc(-c3ccccc3F)cs2)n1 | u | 14µM* | 1 | u | -15% | -4%
COc1ccc(OC)c(NC(=O)c2cnc(Nc3ccc(C)c(Cl)c3)c3ccccc23)c1 | 19%[59 µM] | 2% | x | u | x | u
COc1ccc2c(c1)-c1c(sn(-c3ccc(OC)c(OC)c3)c1=S)C(C)(C)N2 | 10µM* | u | -3 | u | -6% | 13%
CNS(=O)(=O)c1cc(-c2nn3c(C)nnc3c3ccccc23)ccc1C | 11%[59 µM] | -4% | x | -5% | x | -7%
COc1cc(CN2CCN(C(=O)CC(C)C)CC2)cc(OC)c1OC | u | 2% | 5 | -2% | u | 0%
CC(C)CCn1c(=O)c2sccc2n2c(CCCC(=O)NCCc3ccccc3)nnc12 | 6%[59 µM] | -1% | x | -13% | x | 1%
C=CCS/C(N)=N\N=C\c1cc(Br)cc([N+](=O)[O-])c1O | 50µM* | 13µM* | 0 | u | 11% | 7%
CCOC(=O)CNC(=O)CSc1cn(CC(=O)N2CCCCCC2)c2ccccc12 | -9%[59 µM] | -14% | x | -11% | x | -10%
OC(CNCCc1ccc(Cl)cc1)COCc1ccco1 (stereo not given) | 22µM* | -7% | 6 | -6% | -27% | -6%
Cc1cc(C)n(CC(O)Cn2c3ccccc3c3ccccc32)n1 (stereo not given) | 15%[12.7 µM] | -9% | -20 | -21% | 50µM* | -1%
CC1Cc2cc(S(=O)(=O)N3CCCC(C(=O)N4CCCCC4)C3)ccc2N1C(=O)C1CC1 (stereo not given) | -2%[59 µM] | x | 2 | x | 10% | x
SMILES | G9a inh | Tau ThT inhib | FBPA coupling cs | Tau fluor cs | Sfp inh | Tau fibril FP
S=C(NCCc1ccccc1)Nc1ccc(Nc2ccccc2)cc1 | x | u | 0 | 16µM*[quencher] | -16% | u
Cc1ccc(S(=O)(=O)N2CCCC2C(=O)Nc2nc3c(s2)CCCC3)cc1 (stereo not given) | 45µM* | -2% | 1 | -6% | 0% | 5%
CN(C)c1ccc(CNc2ncnc3sccc23)cc1 | 13µM* | x | 3 | x | -6% | x
S=C(Nc1cccc(Cl)c1Cl)Nn1cnnc1 | 4µM* | u | 8 | -8% | 35µM* | u
CC(C)CCn1c(COc2ccccc2)n[nH]c1=S | 1.8µM* | 11% | 2 | 6% | -9% | -7%
Cc1cc(-c2csc(N)n2)c(C)n1CCc1ccccc1 | u | u | -5 | u | 45µM* | -2%
CCOC(=O)c1sc(NC(=O)c2cccs2)cc1C | 8%[12.7 µM] | -11% | 1 | -27% | 7% | -8%
O=[N+]([O-])c1cc2c(cc1Br)CCN2 | x | u | 0 | -17% | -12% | 5%
COc1ccccc1-c1ccc(/C=C2/C=C(C)OC2=O)o1 | 16µM* | u | -9 | -21% | u | -8%
CSc1ccc(-c2nc3cnccn3c2Nc2ccc3c(c2)OCO3)cc1 | 45µM* | u | -3 | u | u | u
Cc1ccccc1C(=O)NCCCCc1ccccc1 | 17%[59 µM] | -3% | 1 | 3% | -1% | 3%
COC(=O)c1ccc(N2NC(=O)/C(=C/c3cc(OC)c(OC)c(OC)c3)C2=O)cc1 | -12%[2.33 µM] | x | 7 | x | u | x
O=C(O)CC1=C(O)C(=O)N(c2ccccc2)C1c1ccccc1 (stereo not given) | 13µM* | -4% | 9 | 2% | -26% | 3%
Cc1ccc(-n2c(Cc3cccn3C)nnc2SCC(=O)N2CCc3ccccc32)cc1 | 45µM* | -9% | 2 | 0% | -14% | -2%
CC(=O)c1cccc(NC(=O)CCS(=O)(=O)c2ccc(Br)s2)c1 | -34% | 6% | -1 | -12% | 7% | 3%
COc1ccc(C)cc1NC(=O)Cn1c(=O)ccc2cc(S(=O)(=O)N3CCC(C)CC3)ccc21 | 1%[59 µM] | 0% | x | u | x | 3%
Cc1ccc(/C=N/n2c(-c3ccco3)n[nH]c2=S)s1 | 1.3µM* | -12% | 3 | -4% | u | 5%
CN(C)CCN(C(=O)c1ccc2ccccc2c1)c1nc2ccc(F)cc2s1 | 45µM* | x | -4 | x | -6% | x
Cc1c(Cl)cccc1NC(=O)CSc1ncnc2c1sc1ccccc12 | 1%[59 µM] | 1% | x | 3% | x | -16%
Cc1c(Br)c(=O)oc2c(Br)c(O)c(O)cc12 | 28µM* | 13µM* | 1 | u | u | u
Cc1noc(C)c1COc1ccc(C(=O)NCCc2ccc(F)cc2)cc1 | 10%[12.7 µM] | x | x | x | x | x
O=C(Cc1cccs1)N1CCN(c2nc(-c3ccc(Cl)cc3)cs2)CC1 | 71µM* | u | 3 | -26% | -15% | u
